Hit rate of the full screen: of about 190,000 compounds, about 1,300 (0.68%) were called active. The full list was thinned out, with actives kept by preference. Unmarked numbers belong to inactive results. Rule as the data show it: active = inhibition above about 50%; inactive = the rest.

In this test the target is Mannose-6-phosphate isomerase (Homo sapiens) (UniProt P34949). The experiment in a line: human PMI inhibitors, high substrate, primary screen, biochemical, fluorescence intensity, high mannose 6-phosphate (AID 1220). As to conditions: recombinant PMI enzyme, coupled fluorescence intensity; at 20 µM; hits give high values.
Sequence of Mannose-6-phosphate isomerase (Homo sapiens) (P34949 whole entry, looked up): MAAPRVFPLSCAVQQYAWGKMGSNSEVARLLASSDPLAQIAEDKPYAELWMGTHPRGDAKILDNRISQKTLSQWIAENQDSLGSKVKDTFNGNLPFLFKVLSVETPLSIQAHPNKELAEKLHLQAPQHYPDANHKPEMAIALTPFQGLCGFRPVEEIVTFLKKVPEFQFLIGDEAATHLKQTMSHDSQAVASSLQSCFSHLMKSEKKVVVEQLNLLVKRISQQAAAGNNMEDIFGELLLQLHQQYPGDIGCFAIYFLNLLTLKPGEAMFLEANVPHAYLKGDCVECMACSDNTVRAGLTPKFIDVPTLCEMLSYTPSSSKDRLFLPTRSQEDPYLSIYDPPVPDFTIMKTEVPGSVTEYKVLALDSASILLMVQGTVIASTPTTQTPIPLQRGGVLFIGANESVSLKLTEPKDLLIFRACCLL
What is called inhibition is the drop in the measured response relative to a control, in per cent. On to `Cc1ccc(C2C(C#N)=C(N)Oc3cc4c(cc32)OCO4)cc1` (stereo not drawn), for which the inhibition was 0.5%. For `COc1ccccc1/C=C/C(=O)Oc1cccc2cccnc12`, the inhibition was 26.5%. Under `O=C(c1cnn(-c2ccccc2)c1)c1ccccc1O` stands 10.1%; under `O=C(CNC(=S)N(CCCN1CCOCC1)Cc1cccs1)N1CCCC1`, -5%; under `Cc1cc(C)c(S(=O)(=O)Cc2ccccc2)c(=O)[nH]1`, -13%.

For `COc1cccc2c(=O)cc(C)n(CC(=O)Nc3ccccc3C)c12`, the inhibition was -2.8%. As to `COc1ccc(C2CC(c3ccc(OC)cc3)n3nc(N)nc3N2)cc1` (stereo not drawn), the inhibition is 10.5%. Under `Nc1nc(-c2ccccc2)c(-c2ccccc2)s1` stands -7.6%; under `COc1ccccc1-c1nc2cc3ccccc3cc2nc1-c1ccccc1OC`, 50.1% (active).

For the molecule `CCn1c2ccccc2c2nc3ccccc3nc21`, the inhibition is 8.1%. As to `CCCCn1c(NC(=O)c2ccccc2Cl)c(C#N)c2nc3ccccc3nc21`, the inhibition was 53.7% (active). Under `CCOC(=O)C1CCCN(c2cc(NCCCO)c([N+](=O)[O-])c3nonc23)C1` (stereo not drawn) stands 55.2% (active); under `O=C(NC1CCCCC1)N1CCC(c2nc3ccccc3[nH]2)CC1`, 1.1%.

`CN(C)c1cccc2c(C=C(C#N)C#N)ccc(N(C)C)c12`: the inhibition is 63.9% (active). With `COc1ccc(/C=C/C2=NC(=C\N(C)C)/C(=O)O2)cc1` the figure was 5.3%; with `COCCCNC(=O)c1cc2cc(Br)ccc2oc1=O`, -0.9%. Under `COC(=O)c1ccncc1N` stands 8.9%; under `COc1cccc(CNCc2cccnc2)c1OCc1ccccc1`, -2%; under `COc1cccc2c1C(=O)c1ccc3ccccc3c1C2=O`, -81.6%. As to `CC(=O)Nc1ccc(NS(=O)(=O)Cc2ccccc2)cc1`, the inhibition is 3.4%. Under `Cc1nc2ccc(NC(=O)c3ccc(S(=O)(=O)N4CCOCC4)cc3)cc2s1` stands -2.3%; under `COc1ccc(Oc2coc3cc(OC(=O)/C=C/c4ccccc4)ccc3c2=O)cc1`, 6.5%. Under `O=C(Nc1ccc(F)cc1)N1CCOCC1` stands 1.9%; under `CCOC(=O)c1nc(C)n(-c2cc(OC)c(Cl)cc2Cl)n1`, -10.2%.

Take `CC1=CCC2COC(c3ccc[n+](Cc4ccccc4)c3)C1C2` (stereo not drawn): the inhibition is 43.6%. With `CC(C)Cn1c(N)c(C(=O)NCC2CCCO2)c2nc3ccccc3nc21` (stereo not drawn) the figure was 59.5% (active); with `CC(=O)c1cnc(Nc2ccc(C)cc2)s1`, 1.9%. With `COC(=O)Cc1c(C)c2ccc(OCC(=O)N(C)C)cc2oc1=O` the figure was -8.1%; with `C=CCc1cc(/C=C/c2nc(O)c([N+](=O)[O-])c(=O)[nH]2)cc(OC)c1O`, 68.9% (active); with `CCOc1ccccc1/C=N/NC(=O)c1cccc(S(=O)(=O)N(CC)CC)c1`, 5.1%. Under `Oc1ccccc1CNc1cccc2cccnc12` stands 45.3%.

Regarding `COc1ccc(CCC(=O)NNC(=S)NCc2ccc(F)cc2)cc1`, the inhibition is 1.2%. Under `CCc1oc(C(=O)O)cc1CN(CC)CC` stands 10.9%; under `Cc1ccccc1C(=O)NC(=S)Nc1ccc(S(=O)(=O)N2CCOCC2)cc1`, 3.6%; under `S=C(Nc1ccc2nccnc2c1)N1CCCC1`, 35.6%. With `O=C(c1ccc(S(=O)(=O)c2ccccc2)cc1)N1CCc2ccccc2C1` the figure was 60.2% (active); with `O=C1c2cccc3c(O)ccc(c23)C(=O)N1Cc1ccccc1`, 7.6%; with `O=C(/C=C/c1ccccc1Cl)Nc1ccncc1`, -5.1%. Under `COc1ccc(-c2nnc(SC)o2)c(OC)c1` stands 2%; under `O=C(COc1ccccc1)N(Cc1cc2ccccc2[nH]c1=O)CC1CCCO1` (stereo not drawn), 0.7%.

As for `Brc1ccc(-c2noc(COc3ccc4c(c3)CCC4)n2)o1`, the inhibition is 14%. Under `O=C(NCc1ccccc1)C1=C[C@H](c2csc3ccccc23)C[C@H](OCCCCO)O1` stands 53.9% (active); under `Cc1c(C(=O)Nc2ccccc2)sc2nc[nH]c(=O)c12`, 8.6%. With `O=C(CCNc1cccc(F)c1)c1cccc([N+](=O)[O-])c1` the figure was 40.6%; with `CCCCCCOC1(c2ccccc2)OC(=O)c2ccccc21` (stereo not drawn), 11.5%; with `CC(NC(=O)c1cc(-c2ccc(Br)cc2)on1)c1ccccc1` (stereo not drawn), -3.3%. With `CC(C)N1C(=O)CC(Nc2cccc3cccc(N)c23)C1=O` (stereo not drawn) the figure was 64.5% (active); with `FC(F)(F)c1cnc(Oc2cccc3ccccc23)c(Cl)c1`, 10.7%. Regarding `CCNC(=S)N(Cc1ccco1)Cc1cc2cc3c(cc2[nH]c1=O)OCCO3`, the inhibition is 4.6%. With `O=C(NCc1ccco1)C(=O)NCC1OCCCN1S(=O)(=O)c1ccccc1` (stereo not drawn) the figure was -6.2%; with `Cc1cc(C)c(S(=O)(=O)Nc2cc(SCC(=O)O)c(O)c3ccccc23)cc1C`, 21.6%; with `CCC(=C(c1ccc(OC)cc1)c1ccc(OC)cc1)c1cn(CC(O)CN2CCN(C)CC2)c2ccccc12` (stereo not drawn), -5.7%. With `O=[N+]([O-])c1cc(CN2CCOCC2)c2cccnc2c1O`, the inhibition was 40.5%. Under `CNS(=O)(=O)c1cc(C(=O)OCC(=O)NC2CCCc3ccccc32)ccc1Cl` (stereo not drawn) stands 9.4%; under `Oc1ccc2ccccc2c1CN1CCCC1`, 67.8% (active). With `O=c1[nH]cnc2c([N+](=O)[O-])cccc12` the figure was -12.2%. With `Cc1c2cc(O)c(=O)cc-2oc2cc(O)c(O)cc12` the figure was 28.8%; with `CC(C)CCNc1nc(N2CCCC2)c2c(c1C#N)CCN(C)C2`, 14.4%; with `CCOc1cc(N2CCOCC2)c(OCC)cc1NC(=O)COC(=O)c1ccccc1C`, 11.5%.

On to `CCOC(=O)c1c(OCC)[nH]c2c1cc(O)c1ccccc12`, for which the inhibition was 54.7% (active). With `C#CCNC(=O)C1=C[C@H](c2csc3ccccc23)C[C@H](OCCCCO)O1` the figure was 30.3%; with `COc1ccc(/C=C2/CCc3ccccc3C2=O)cc1OC`, 29.2%; with `Fc1ccccc1NC(=S)NCCc1ccccc1`, -7.1%.

Source of the values: PubChem BioAssay AID1220 (Sanford-Burnham Center for Chemical Genomics, 2008).
